# Data from the supplement of paper PMC4466140.
# Experiments:
# Test in all cases: SPOT peptide array binding signal intensity (averaged, normalized) (arbitrary units (background-subtracted, floor 0; scale differs between SH3 domains)); higher = stronger binding of the SH3 domain to the peptide
# AgAbp1 = target: AgAbp1
# Outline: (§1)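 GST-fused SH3 domains from four yeast species were expressed in E. coli BL21(DE3), purified on glutathione Sepharose and incubated at 10 μg/ml overnight at 4°C in TBS-based blocking buffer on cellulose membranes carrying synthetic 15-mer peptides, with cysteines replaced by serines. Bound protein was detected with anti-GST antibody, an HRP anti-mouse secondary and luminol, then imaged and quantified with Genespotter. Binding signal is the normalized, background-subtracted spot intensity averaged over replicates, in arbitrary units that differ between domains.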
# AgBbc1 = target: AgBbc1
# Outline: as §1
# AgBem1-D1 = target: AgBem1-D1
# Outline: as §1
# AgBzz1-D1 = target: AgBzz1-D1
# Outline: as §1
# AgBzz1-D2 = target: AgBzz1-D2
# Outline: as §1
# AgCyk3 = target: AgCyk3
# Outline: as §1
# AgFus1 = target: AgFus1
# Outline: as §1
# AgHof1 = target: AgHof1
# Outline: as §1
# AgHse1 = target: AgHse1
# Outline: as §1
# AgLsb1 = target: AgLsb1
# Outline: as §1
# AgLsb4 = target: AgLsb4
# Outline: as §1
# AgMyo5 = target: AgMyo5
# Outline: as §1
# AgNbp2 = target: AgNbp2
# Outline: as §1
# AgRvs167 = target: AgRvs167
# Outline: as §1
# AgSho1 = target: AgSho1
# Outline: as §1
# AgSla1-D1-D2 = target: AgSla1-D1-D2
# Outline: as §1
# AgSla1-D3 = target: AgSla1-D3
# Outline: as §1
# CaAbp1-D1 = target: CaAbp1-D1
# Outline: as §1
# CaAbp1-D2 = target: CaAbp1-D2
# Outline: as §1
# CaBbc1 = target: CaBbc1
# Outline: as §1
# CaBem1-D1 = target: CaBem1-D1
# Outline: as §1
# CaBzz1-D1 = target: CaBzz1-D1
# Outline: as §1
# CaBzz1-D2 = target: CaBzz1-D2
# Outline: as §1
# CaCyk3 = target: CaCyk3
# Outline: as §1
# CaFus1 = target: CaFus1
# Outline: as §1
# CaHof1 = target: CaHof1
# Outline: as §1
# CaHse1 = target: CaHse1
# Outline: as §1
# CaLsb1 = target: CaLsb1
# Outline: as §1
# CaLsb4 = target: CaLsb4
# Outline: as §1
# CaMyo5 = target: CaMyo5
# Outline: as §1
# CaNbp2 = target: CaNbp2
# Outline: as §1
# CaRvs167 = target: CaRvs167
# Outline: as §1
# CaRvs167-3 = target: CaRvs167-3
# Outline: as §1
# CaSho1 = target: CaSho1
# Outline: as §1
# CaSla1-D1-D2 = target: CaSla1-D1-D2
# Outline: as §1
# CaSla1-D3 = target: CaSla1-D3
# Outline: as §1
# ScAbp1 = target: ScAbp1
# Outline: as §1
# ScBbc1 = target: ScBbc1
# Outline: as §1
# ScBem1-D1 = target: ScBem1-D1
# Outline: as §1
# ScBzz1-D1 = target: ScBzz1-D1
# Outline: as §1
# ScBzz1-D2 = target: ScBzz1-D2
# Outline: as §1
# ScCyk3 = target: ScCyk3
# Outline: as §1
# ScFus1 = target: ScFus1
# Outline: as §1
# ScHof1 = target: ScHof1
# Outline: as §1
# ScHse1 = target: ScHse1
# Outline: as §1
# ScLsb1 = target: ScLsb1
# Outline: as §1
# ScLsb2 = target: ScLsb2
# Outline: as §1
# ScLsb3 = target: ScLsb3
# Outline: as §1
# ScLsb4 = target: ScLsb4
# Outline: as §1
# ScMyo3 = target: ScMyo3
# Outline: as §1
# ScMyo5 = target: ScMyo5
# Outline: as §1
# ScNbp2 = target: ScNbp2
# Outline: as §1
# ScPex13 = target: ScPex13
# Outline: as §1
# ScRvs167 = target: ScRvs167
# Outline: as §1
# ScSho1 = target: ScSho1
# Outline: as §1
# ScSla1-D1-D2 = target: ScSla1-D1-D2
# Outline: as §1
# ScSla1-D3 = target: ScSla1-D3
# Outline: as §1
# SpAbp1-D1 = target: SpAbp1-D1
# Outline: as §1
# SpBbc1 = target: SpBbc1
# Outline: as §1
# SpBzz1-D1 = target: SpBzz1-D1
# Outline: as §1
# SpBzz1-D2 = target: SpBzz1-D2
# Outline: as §1
# SpCyk3 = target: SpCyk3
# Outline: as §1
# SpHof1 = target: SpHof1
# Outline: as §1
# SpHof1-2 = target: SpHof1-2
# Outline: as §1
# SpHof1-3 = target: SpHof1-3
# Outline: as §1
# SpHse1 = target: SpHse1
# Outline: as §1
# SpLsb1 = target: SpLsb1
# Outline: as §1
# SpLsb4 = target: SpLsb4
# Outline: as §1
# SpMyo1 = target: SpMyo1
# Outline: as §1
# SpNbp2 = target: SpNbp2
# Outline: as §1
# SpPex13 = target: SpPex13
# Outline: as §1
# SpRvs167 = target: SpRvs167
# Outline: as §1
# SpSla1-D1-D2 = target: SpSla1-D1-D2
# Outline: as §1
# SpSla1-D3 = target: SpSla1-D3
# Outline: as §1
binder,measurement,setting,value
GKLKHIPRRPYEIER,SPOT peptide array binding signal intensity,AgAbp1,3.5
same,SPOT peptide array binding signal intensity,AgBbc1,102
same,SPOT peptide array binding signal intensity,AgBem1-D1,14
same,SPOT peptide array binding signal intensity,AgBzz1-D1,11
same,SPOT peptide array binding signal intensity,AgBzz1-D2,10.5
same,SPOT peptide array binding signal intensity,AgCyk3,1.5
same,SPOT peptide array binding signal intensity,AgFus1,10
same,SPOT peptide array binding signal intensity,AgHof1,5.5
same,SPOT peptide array binding signal intensity,AgHse1,≤ 0
same,SPOT peptide array binding signal intensity,AgLsb1,1
same,SPOT peptide array binding signal intensity,AgLsb4,12
same,SPOT peptide array binding signal intensity,AgMyo5,0.25
same,SPOT peptide array binding signal intensity,AgNbp2,≤ 0
same,SPOT peptide array binding signal intensity,AgRvs167,1.83
same,SPOT peptide array binding signal intensity,AgSho1,≤ 0
same,SPOT peptide array binding signal intensity,AgSla1-D1-D2,≤ 0
same,SPOT peptide array binding signal intensity,AgSla1-D3,0.75
same,SPOT peptide array binding signal intensity,CaAbp1-D1,129
same,SPOT peptide array binding signal intensity,CaAbp1-D2,1
same,SPOT peptide array binding signal intensity,CaBbc1,552
same,SPOT peptide array binding signal intensity,CaBem1-D1,5
same,SPOT peptide array binding signal intensity,CaBzz1-D1,116
same,SPOT peptide array binding signal intensity,CaBzz1-D2,67.5
same,SPOT peptide array binding signal intensity,CaCyk3,67.5
same,SPOT peptide array binding signal intensity,CaFus1,≤ 0
same,SPOT peptide array binding signal intensity,CaHof1,≤ 0
same,SPOT peptide array binding signal intensity,CaHse1,1.5
same,SPOT peptide array binding signal intensity,CaLsb1,≤ 0
same,SPOT peptide array binding signal intensity,CaLsb4,40
same,SPOT peptide array binding signal intensity,CaMyo5,≤ 0
same,SPOT peptide array binding signal intensity,CaNbp2,≤ 0
same,SPOT peptide array binding signal intensity,CaRvs167,2.83
same,SPOT peptide array binding signal intensity,CaRvs167-3,≤ 0
same,SPOT peptide array binding signal intensity,CaSho1,≤ 0
same,SPOT peptide array binding signal intensity,CaSla1-D1-D2,≤ 0
same,SPOT peptide array binding signal intensity,CaSla1-D3,≤ 0
same,SPOT peptide array binding signal intensity,ScAbp1,7
same,SPOT peptide array binding signal intensity,ScBbc1,55.2
same,SPOT peptide array binding signal intensity,ScBem1-D1,6
same,SPOT peptide array binding signal intensity,ScBzz1-D1,12
same,SPOT peptide array binding signal intensity,ScBzz1-D2,1
same,SPOT peptide array binding signal intensity,ScCyk3,17.5
same,SPOT peptide array binding signal intensity,ScFus1,≤ 0
same,SPOT peptide array binding signal intensity,ScHof1,≤ 0
same,SPOT peptide array binding signal intensity,ScHse1,150
same,SPOT peptide array binding signal intensity,ScLsb1,12.5
same,SPOT peptide array binding signal intensity,ScLsb2,≤ 0
same,SPOT peptide array binding signal intensity,ScLsb3,122
same,SPOT peptide array binding signal intensity,ScLsb4,5
same,SPOT peptide array binding signal intensity,ScMyo3,1.5
same,SPOT peptide array binding signal intensity,ScMyo5,0.5
same,SPOT peptide array binding signal intensity,ScNbp2,26.5
same,SPOT peptide array binding signal intensity,ScPex13,17.5
same,SPOT peptide array binding signal intensity,ScRvs167,16.7
same,SPOT peptide array binding signal intensity,ScSho1,71.5
same,SPOT peptide array binding signal intensity,ScSla1-D1-D2,12
same,SPOT peptide array binding signal intensity,ScSla1-D3,0.75
same,SPOT peptide array binding signal intensity,SpAbp1-D1,11
same,SPOT peptide array binding signal intensity,SpBbc1,1.75
same,SPOT peptide array binding signal intensity,SpBzz1-D1,240
same,SPOT peptide array binding signal intensity,SpBzz1-D2,≤ 0
same,SPOT peptide array binding signal intensity,SpCyk3,2.5
same,SPOT peptide array binding signal intensity,SpHof1,8
same,SPOT peptide array binding signal intensity,SpHof1-2,1
same,SPOT peptide array binding signal intensity,SpHof1-3,44.2
same,SPOT peptide array binding signal intensity,SpHse1,21
same,SPOT peptide array binding signal intensity,SpLsb1,12
same,SPOT peptide array binding signal intensity,SpLsb4,53.5
same,SPOT peptide array binding signal intensity,SpMyo1,0.75
same,SPOT peptide array binding signal intensity,SpNbp2,≤ 0
same,SPOT peptide array binding signal intensity,SpPex13,≤ 0
same,SPOT peptide array binding signal intensity,SpRvs167,3.17
same,SPOT peptide array binding signal intensity,SpSla1-D1-D2,≤ 0
same,SPOT peptide array binding signal intensity,SpSla1-D3,≤ 0
VPPVPLPFGIPPFPM,SPOT peptide array binding signal intensity,AgAbp1,3
same,SPOT peptide array binding signal intensity,AgBbc1,≤ 0
same,SPOT peptide array binding signal intensity,AgBem1-D1,288
same,SPOT peptide array binding signal intensity,AgBzz1-D1,6
same,SPOT peptide array binding signal intensity,AgBzz1-D2,10
same,SPOT peptide array binding signal intensity,AgCyk3,≤ 0
same,SPOT peptide array binding signal intensity,AgFus1,≤ 0
same,SPOT peptide array binding signal intensity,AgHof1,338
same,SPOT peptide array binding signal intensity,AgHse1,51
same,SPOT peptide array binding signal intensity,AgLsb1,2
same,SPOT peptide array binding signal intensity,AgLsb4,≤ 0
same,SPOT peptide array binding signal intensity,AgMyo5,720
same,SPOT peptide array binding signal intensity,AgNbp2,5
same,SPOT peptide array binding signal intensity,AgRvs167,≤ 0
same,SPOT peptide array binding signal intensity,AgSho1,4
same,SPOT peptide array binding signal intensity,AgSla1-D1-D2,4
same,SPOT peptide array binding signal intensity,AgSla1-D3,5.75
same,SPOT peptide array binding signal intensity,CaAbp1-D1,8
same,SPOT peptide array binding signal intensity,CaAbp1-D2,11
same,SPOT peptide array binding signal intensity,CaBbc1,2.5
same,SPOT peptide array binding signal intensity,CaBem1-D1,20
same,SPOT peptide array binding signal intensity,CaBzz1-D1,32
same,SPOT peptide array binding signal intensity,CaBzz1-D2,≤ 0
same,SPOT peptide array binding signal intensity,CaCyk3,3
same,SPOT peptide array binding signal intensity,CaFus1,102
same,SPOT peptide array binding signal intensity,CaHof1,≤ 0
same,SPOT peptide array binding signal intensity,CaHse1,2.5
same,SPOT peptide array binding signal intensity,CaLsb1,0.25
same,SPOT peptide array binding signal intensity,CaLsb4,27.5
same,SPOT peptide array binding signal intensity,CaMyo5,296
